The record followed here is PubChem BioAssay (NCI).

The nature of assay [1]: NCI Yeast Anticancer Drug Screen. Data for the rad50 strain (AID 155).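 Also: 0% = growth of vehicle-only cultures of the same strain.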 The settings on record: S. cerevisiae rad50 strain growth inhibition; at 50.0 µM; hits give high values. The method, boiled down:
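Growth of the mutant yeast was measured after compound exposure and referenced to vehicle-treated cultures.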

Assay [2] in a line: NCI Yeast Anticancer Drug Screen. Data for the mec2-1 strain (AID 157). The settings on record: S. cerevisiae mec2-1 strain, at 50.0 µM, hits give high values. The method, boiled down:
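Growth inhibition is read against vehicle-treated controls after compound exposure of the mec2-1 yeast strain, which is defective in DNA damage repair or cell cycle control.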

Assay [3] in a line: NCI Yeast Anticancer Drug Screen. Data for the sgs1 mgt1 strain (AID 161).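 Also: 0% = growth of cultures given vehicle only.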 The conditions noted are these: S. cerevisiae sgs1 mgt1 strain, at 50.0 µM, hits give high values. The method, boiled down: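 Percent growth inhibition was derived by comparing compound-exposed mutant yeast with vehicle-exposed cultures. The strain carries alterations in DNA damage repair.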
Assay [4] in a line: NCI Yeast Anticancer Drug Screen. Data for the cln2 rad14 strain (AID 165).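 Also: 0% = growth equal to vehicle treated cultures.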 The settings on record: S. cerevisiae cln2 rad14 strain, at 50.0 µM, hits give high values. In a few lines:
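Growth inhibition, relative to vehicle-treated controls, is the read-out. The test organism is a yeast strain with defined genetic alterations, cln2 rad14.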

Assay [5] can be described thus: NCI Yeast Anticancer Drug Screen. Data for the bub3 strain (AID 167). The settings on record: S. cerevisiae bub3 mutant strain, at 50.0 µM, hits give high values. In a few lines: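 Whole-cell yeast assay. The mutant strain was incubated with compounds, and growth inhibition was determined by comparison with vehicle-treated cells.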
A short description of assay [6]: NCI Yeast Anticancer Drug Screen. Data for the mlh1 rad18 strain (AID 175). The settings on record: S. cerevisiae mlh1 rad18 strain growth inhibition; at 50.0 µM; hits give high values. In a few lines: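 Cells of a genetically altered yeast strain, deficient in DNA damage repair, were treated with compound. Their growth was then compared with that of vehicle-treated cultures to give inhibition.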

The structures appear in SMILES notation. This is part of a sample that, as a whole, favours compounds with a hit. Of some 79,000 tested, about 15% had one in any assay. Unmarked numbers belong to inactive results. Active and inactive are the calls of the source. Rule as the data show it: active = growth inhibition above about 70%; inactive = the rest.

In the case of `CC(=O)Nc1ccc2c(=O)cc[nH]c2n1`, the growth inhibition in assay [1] was 13.7%; in assay [2], 2.9%; in assay [3], 2.4%; in assay [4], 1.9%; in assay [5] it was -2.95%; in assay [6], 31.2%.

With `Cc1nc(CO)cc(=O)[nH]1`, the growth inhibition was 19.6% in assay [1]; -5.5% in assay [2]; 12.2% in assay [3]; 9.85% in assay [4]; -25.4% in assay [5]; 14.1% in assay [6].

As for `CC(C)(C)CC(C)(C)c1c(O)cc(O)cc1Cl`, the growth inhibition in assay [1] was 99% (active); in assay [2] it was 99.3% (active); in assay [3] it was 94.8% (active); in assay [4], 99% (active); in assay [5] it was 99.2% (active); in assay [6], 99.2% (active).

Turning to `O=C(NCCCl)Oc1ccccc1`, the growth inhibition in assay [1] is 6.85%; in assay [2], -15.5%; in assay [3], -7.95%; in assay [4], -0.1%; in assay [5], -4.9%; in assay [6] it was -9.1%.

For `O[C@H]1[C@H]2[C@H](O)C[C@H](CCOCc3ccccc3)CN2C[C@H]1O`, the growth inhibition in assay [1] is -8.15%; in assay [2], 7.8%; in assay [3], -3.45%; in assay [4], 20%; in assay [5], 16%; in assay [6], -22.9%.

As to `CC(=O)OCc1nc2ncnc(N)c2[nH]1`, the growth inhibition is 0.5% in assay [1]; -5.65% in assay [2]; -11.4% in assay [3]; -52.4% in assay [4]; -3.4% in assay [5]; -4.9% in assay [6].

As to `CC1=NN(c2ccccc2C)C(=O)C1`, the growth inhibition is 2.05% in assay [1]; -27.8% in assay [2]; -5.1% in assay [3]; -2.6% in assay [4]; -27.9% in assay [5]; 8.1% in assay [6].

In the case of `CC(=O)N/N=C(\N)c1nc2c(n3nc(C)nc13)CCCC2`, the growth inhibition in assay [1] is -17.6%; in assay [2] it was -19%; in assay [3], -1.2%; in assay [4] it was -18.4%; in assay [5], -5.05%; in assay [6], 5.5%.

In the case of `N=C(N)SCc1ccc(Cl)cc1Cl` (tested in a mixture with another compound), the growth inhibition in assay [1] was 34.1%; in assay [2], 12.3%; in assay [3] it was 6.35%; in assay [4] it was 3.05%; in assay [5], 7.9%; in assay [6], 26.4%.

As to `NC(=O)c1cc2ccccc2[n+](Cc2ccc(F)cc2)c1`, the growth inhibition is -0.2% in assay [1]; 0.4% in assay [2]; 6.45% in assay [3]; -49.1% in assay [4]; 4.9% in assay [5]; -6.95% in assay [6].

Regarding `CCOC(=O)[C@H](C)OC(=O)[C@@](C)(NC(=O)c1ccccc1C(=O)OC)[C@@H]1NC=C(C(=O)OC)CS1`, the growth inhibition in assay [1] was -2.15%; in assay [2], 26.9%; in assay [3], 11.2%; in assay [4] it was 14.4%; in assay [5], 29%; in assay [6] it was 5.8%.

With `O=c1[nH]nc(-c2ccc(Cl)cc2)[nH]1`, the growth inhibition was 9.35% in assay [1]; -4.25% in assay [2]; -3.85% in assay [3]; -30.1% in assay [4]; -5.8% in assay [5]; -3.9% in assay [6].

Turning to `CCCCCCCC(CCCCCCC)(C(=O)OCC)C(=O)OCC`, the growth inhibition is 7.1% in assay [1]; -1.65% in assay [2]; 9.1% in assay [3]; -37.5% in assay [4]; 0.25% in assay [5]; 0.9% in assay [6].

Take `S=C(Nc1ccccc1)c1ccccc1`: the growth inhibition in assay [1] is -23.2%; in assay [2], -16.5%; in assay [3], -5.25%; in assay [4], -29.3%; in assay [5], -5.1%; in assay [6], 16.1%.

In the case of `O=C(O)C1CCCCC1O` (stereo unspecified), the growth inhibition in assay [1] is -11.6%; in assay [2], 21.1%; in assay [3], -5.25%; in assay [4] it was 23.3%; in assay [5], 21.4%; in assay [6], 1.3%.

For `CCOC(=O)c1ccc(N(CC(O)CN)S(=O)(=O)c2ccc(C)cc2)cc1` (stereo unspecified), the growth inhibition in assay [1] was 5.7%; in assay [2] it was -9.5%; in assay [3], -11.2%; in assay [4], 4.15%; in assay [5], 3.5%; in assay [6], -1.5%.

Take `SCCc1ccccc1`: the growth inhibition in assay [1] is -8.85%; in assay [2], -35.1%; in assay [3], -8.9%; in assay [4], -14%; in assay [5], 11.9%; in assay [6], -3.15%.

Turning to `O=c1cnn(C2OC(C(O)CO)C(O)C2O)c(=O)[nH]1` (stereo unspecified), the growth inhibition was -6.9% in assay [1]; -81.5% in assay [2]; -8.75% in assay [3]; -27.6% in assay [4]; -11.2% in assay [5]; -18.4% in assay [6].

Take `CC(=O)C1CCCC(=O)/C=C/C(=O)O1` (stereo unspecified): the growth inhibition is 3.4% in assay [1]; -12.8% in assay [2]; -7% in assay [3]; 5.8% in assay [4]; 11.5% in assay [5]; -18% in assay [6].

On to `COC(=O)C1CN(Cc2ccccc2)C(=O)C1=O` (stereo unspecified), for which the growth inhibition is -11.3% in assay [1]; -8.75% in assay [2]; 2.65% in assay [3]; -5.1% in assay [4]; 3.95% in assay [5]; 15.2% in assay [6].

Consider `O=C1c2cccc3cccc(c23)C(=O)N1CCCN(CCO)CCO`, for which the growth inhibition in assay [1] was -1.25%; in assay [2] it was 4.25%; in assay [3], -4.35%; in assay [4], 7.95%; in assay [5] it was -7.6%; in assay [6], 14.2%.
